Test results published in the supplement of paper PMC4466140.

These binders were tested against AgAbp1 (assay: SPOT peptide array binding signal intensity (averaged, normalized) (arbitrary units (background-subtracted, floor 0; scale differs between SH3 domains)); higher = stronger binding of the SH3 domain to the peptide).
Method in brief: (§1)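 Detection of bound protein relied on anti-GST antibody, an HRP anti-mouse secondary and luminol, with imaging and quantification in Genespotter. The bound protein was GST-fused SH3 domains from four yeast species, incubated at 10 μg/ml overnight at 4°C in TBS-based blocking buffer on cellulose membranes carrying synthetic 15-mer peptides with cysteines replaced by serines. Binding signal is normalized, background-subtracted spot intensity averaged over replicates, in arbitrary units that differ between domains.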

Row | Binder | SPOT peptide array binding signal intensity
1 | TEVPIPRRPPPPQAA | ≤ 0

These binders were tested against AgBbc1 in the same assay as above.
Method in brief: as §1

Row | Binder | SPOT peptide array binding signal intensity
2 | TEVPIPRRPPPPQAA | 130

The binders below were run against AgBem1-D1 in the same assay as above.
Method in brief: as §1

Row | Binder | SPOT peptide array binding signal intensity
3 | TEVPIPRRPPPPQAA | ≤ 0

What follows are binders tested against AgBzz1-D1 in the same assay as above.
Method in brief: as §1

Row | Binder | SPOT peptide array binding signal intensity
4 | TEVPIPRRPPPPQAA | 8

Each binder was assayed against AgBzz1-D2 in the same assay as above.
Method in brief: as §1

Row | Binder | SPOT peptide array binding signal intensity
5 | TEVPIPRRPPPPQAA | 7.5

The binders below were run against AgCyk3 in the same assay as above.
Method in brief: as §1

Row | Binder | SPOT peptide array binding signal intensity
6 | TEVPIPRRPPPPQAA | ≤ 0

What follows are binders tested against AgFus1 in the same assay as above.
Method in brief: as §1

Row | Binder | SPOT peptide array binding signal intensity
7 | TEVPIPRRPPPPQAA | ≤ 0

What follows are binders tested against AgHof1 in the same assay as above.
Method in brief: as §1

Row | Binder | SPOT peptide array binding signal intensity
8 | TEVPIPRRPPPPQAA | ≤ 0

Each binder was assayed against AgHse1 in the same assay as above.
Method in brief: as §1

Row | Binder | SPOT peptide array binding signal intensity
9 | TEVPIPRRPPPPQAA | ≤ 0

The binders below were run against AgLsb1 in the same assay as above.
Method in brief: as §1

Row | Binder | SPOT peptide array binding signal intensity
10 | TEVPIPRRPPPPQAA | ≤ 0

Each binder was assayed against AgLsb4 in the same assay as above.
Method in brief: as §1

Row | Binder | SPOT peptide array binding signal intensity
11 | TEVPIPRRPPPPQAA | 23.5

These binders were tested against AgMyo5 in the same assay as above.
Method in brief: as §1

Row | Binder | SPOT peptide array binding signal intensity
12 | TEVPIPRRPPPPQAA | 938

The binders below were run against AgNbp2 in the same assay as above.
Method in brief: as §1

Row | Binder | SPOT peptide array binding signal intensity
13 | TEVPIPRRPPPPQAA | ≤ 0

What follows are binders tested against AgRvs167 in the same assay as above.
Method in brief: as §1

Row | Binder | SPOT peptide array binding signal intensity
14 | TEVPIPRRPPPPQAA | 2.33

The binders below were run against AgSho1 in the same assay as above.
Method in brief: as §1

Row | Binder | SPOT peptide array binding signal intensity
15 | TEVPIPRRPPPPQAA | ≤ 0

The binders below were run against AgSla1-D1-D2 in the same assay as above.
Method in brief: as §1

Row | Binder | SPOT peptide array binding signal intensity
16 | TEVPIPRRPPPPQAA | ≤ 0

Each binder was assayed against AgSla1-D3 in the same assay as above.
Method in brief: as §1

Row | Binder | SPOT peptide array binding signal intensity
17 | TEVPIPRRPPPPQAA | 1

What follows are binders tested against CaAbp1-D1 in the same assay as above.
Method in brief: as §1

Row | Binder | SPOT peptide array binding signal intensity
18 | TEVPIPRRPPPPQAA | ≤ 0

What follows are binders tested against CaAbp1-D2 in the same assay as above.
Method in brief: as §1

Row | Binder | SPOT peptide array binding signal intensity
19 | TEVPIPRRPPPPQAA | ≤ 0

Each binder was assayed against CaBbc1 in the same assay as above.
Method in brief: as §1

Row | Binder | SPOT peptide array binding signal intensity
20 | TEVPIPRRPPPPQAA | 768

What follows are binders tested against CaBem1-D1 in the same assay as above.
Method in brief: as §1

Row | Binder | SPOT peptide array binding signal intensity
21 | TEVPIPRRPPPPQAA | ≤ 0

What follows are binders tested against CaBzz1-D1 in the same assay as above.
Method in brief: as §1

Row | Binder | SPOT peptide array binding signal intensity
22 | TEVPIPRRPPPPQAA | 32

The binders below were run against CaBzz1-D2 in the same assay as above.
Method in brief: as §1

Row | Binder | SPOT peptide array binding signal intensity
23 | TEVPIPRRPPPPQAA | ≤ 0

These binders were tested against CaCyk3 in the same assay as above.
Method in brief: as §1

Row | Binder | SPOT peptide array binding signal intensity
24 | TEVPIPRRPPPPQAA | 20

What follows are binders tested against CaFus1 in the same assay as above.
Method in brief: as §1

Row | Binder | SPOT peptide array binding signal intensity
25 | TEVPIPRRPPPPQAA | ≤ 0

Each binder was assayed against CaHof1 in the same assay as above.
Method in brief: as §1

Row | Binder | SPOT peptide array binding signal intensity
26 | TEVPIPRRPPPPQAA | 1

The binders below were run against CaHse1 in the same assay as above.
Method in brief: as §1

Row | Binder | SPOT peptide array binding signal intensity
27 | TEVPIPRRPPPPQAA | ≤ 0

What follows are binders tested against CaLsb1 in the same assay as above.
Method in brief: as §1

Row | Binder | SPOT peptide array binding signal intensity
28 | TEVPIPRRPPPPQAA | 0.5

What follows are binders tested against CaLsb4 in the same assay as above.
Method in brief: as §1

Row | Binder | SPOT peptide array binding signal intensity
29 | TEVPIPRRPPPPQAA | 210

These binders were tested against CaMyo5 in the same assay as above.
Method in brief: as §1

Row | Binder | SPOT peptide array binding signal intensity
30 | TEVPIPRRPPPPQAA | 1

The binders below were run against CaNbp2 in the same assay as above.
Method in brief: as §1

Row | Binder | SPOT peptide array binding signal intensity
31 | TEVPIPRRPPPPQAA | 204

Each binder was assayed against CaRvs167 in the same assay as above.
Method in brief: as §1

Row | Binder | SPOT peptide array binding signal intensity
32 | TEVPIPRRPPPPQAA | ≤ 0

The binders below were run against CaRvs167-3 in the same assay as above.
Method in brief: as §1

Row | Binder | SPOT peptide array binding signal intensity
33 | TEVPIPRRPPPPQAA | 2.75

What follows are binders tested against CaSho1 in the same assay as above.
Method in brief: as §1

Row | Binder | SPOT peptide array binding signal intensity
34 | TEVPIPRRPPPPQAA | ≤ 0

Each binder was assayed against CaSla1-D1-D2 in the same assay as above.
Method in brief: as §1

Row | Binder | SPOT peptide array binding signal intensity
35 | TEVPIPRRPPPPQAA | ≤ 0

What follows are binders tested against CaSla1-D3 in the same assay as above.
Method in brief: as §1

Row | Binder | SPOT peptide array binding signal intensity
36 | TEVPIPRRPPPPQAA | 0.5

Each binder was assayed against ScAbp1 in the same assay as above.
Method in brief: as §1

Row | Binder | SPOT peptide array binding signal intensity
37 | TEVPIPRRPPPPQAA | ≤ 0

These binders were tested against ScBbc1 in the same assay as above.
Method in brief: as §1

Row | Binder | SPOT peptide array binding signal intensity
38 | TEVPIPRRPPPPQAA | ≤ 0

These binders were tested against ScBem1-D1 in the same assay as above.
Method in brief: as §1

Row | Binder | SPOT peptide array binding signal intensity
39 | TEVPIPRRPPPPQAA | ≤ 0

These binders were tested against ScBzz1-D1 in the same assay as above.
Method in brief: as §1

Row | Binder | SPOT peptide array binding signal intensity
40 | TEVPIPRRPPPPQAA | 14

Each binder was assayed against ScBzz1-D2 in the same assay as above.
Method in brief: as §1

Row | Binder | SPOT peptide array binding signal intensity
41 | TEVPIPRRPPPPQAA | 12

What follows are binders tested against ScCyk3 in the same assay as above.
Method in brief: as §1

Row | Binder | SPOT peptide array binding signal intensity
42 | TEVPIPRRPPPPQAA | ≤ 0

What follows are binders tested against ScFus1 in the same assay as above.
Method in brief: as §1

Row | Binder | SPOT peptide array binding signal intensity
43 | TEVPIPRRPPPPQAA | 1

These binders were tested against ScHof1 in the same assay as above.
Method in brief: as §1

Row | Binder | SPOT peptide array binding signal intensity
44 | TEVPIPRRPPPPQAA | ≤ 0

What follows are binders tested against ScHse1 in the same assay as above.
Method in brief: as §1

Row | Binder | SPOT peptide array binding signal intensity
45 | TEVPIPRRPPPPQAA | ≤ 0

These binders were tested against ScLsb1 in the same assay as above.
Method in brief: as §1

Row | Binder | SPOT peptide array binding signal intensity
46 | TEVPIPRRPPPPQAA | 5

What follows are binders tested against ScLsb2 in the same assay as above.
Method in brief: as §1

Row | Binder | SPOT peptide array binding signal intensity
47 | TEVPIPRRPPPPQAA | ≤ 0

Each binder was assayed against ScLsb3 in the same assay as above.
Method in brief: as §1

Row | Binder | SPOT peptide array binding signal intensity
48 | TEVPIPRRPPPPQAA | 118

Each binder was assayed against ScLsb4 in the same assay as above.
Method in brief: as §1

Row | Binder | SPOT peptide array binding signal intensity
49 | TEVPIPRRPPPPQAA | 2

Each binder was assayed against ScMyo3 in the same assay as above.
Method in brief: as §1

Row | Binder | SPOT peptide array binding signal intensity
50 | TEVPIPRRPPPPQAA | 1370

These binders were tested against ScMyo5 in the same assay as above.
Method in brief: as §1

Row | Binder | SPOT peptide array binding signal intensity
51 | TEVPIPRRPPPPQAA | 569

What follows are binders tested against ScNbp2 in the same assay as above.
Method in brief: as §1

Row | Binder | SPOT peptide array binding signal intensity
52 | TEVPIPRRPPPPQAA | 12

Each binder was assayed against ScPex13 in the same assay as above.
Method in brief: as §1

Row | Binder | SPOT peptide array binding signal intensity
53 | TEVPIPRRPPPPQAA | ≤ 0

The binders below were run against ScRvs167 in the same assay as above.
Method in brief: as §1

Row | Binder | SPOT peptide array binding signal intensity
54 | TEVPIPRRPPPPQAA | 1.83

What follows are binders tested against ScSho1 in the same assay as above.
Method in brief: as §1

Row | Binder | SPOT peptide array binding signal intensity
55 | TEVPIPRRPPPPQAA | ≤ 0

The binders below were run against ScSla1-D1-D2 in the same assay as above.
Method in brief: as §1

Row | Binder | SPOT peptide array binding signal intensity
56 | TEVPIPRRPPPPQAA | ≤ 0

What follows are binders tested against ScSla1-D3 in the same assay as above.
Method in brief: as §1

Row | Binder | SPOT peptide array binding signal intensity
57 | TEVPIPRRPPPPQAA | ≤ 0

What follows are binders tested against SpAbp1-D1 in the same assay as above.
Method in brief: as §1

Row | Binder | SPOT peptide array binding signal intensity
58 | TEVPIPRRPPPPQAA | ≤ 0

What follows are binders tested against SpBbc1 in the same assay as above.
Method in brief: as §1

Row | Binder | SPOT peptide array binding signal intensity
59 | TEVPIPRRPPPPQAA | 1.25

Each binder was assayed against SpBzz1-D1 in the same assay as above.
Method in brief: as §1

Row | Binder | SPOT peptide array binding signal intensity
60 | TEVPIPRRPPPPQAA | 37
